Consider 38 compounds from PubChem BioAssay (NCI).

Compounds without any hit were thinned out: in the full panel of roughly 83,000, 20% have a hit.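 Step 1: grow cells in 96-well plates. Step 2: add test compound at a single concentration. Step 3: incubate 48 h. Step 4: record percent growth.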 Active and inactive are the calls of the source. The calls were made as follows: active = growth percent below 10; inactive = the rest.

One experiment concerns HCC-2998 colon. The experiment is described as follows: NCI-60 one-dose screen, 48 h (100 = growth as untreated, 0 = no growth, -100 = all killed). Conditions: 10 µM unless noted.
Take `O=[N+]([O-])c1cccc(C2c3ccccc3Oc3ccccc32)c1`: the growth is 91.1% (inactive). For `CCCCCCCC(=O)SCC/C=C/[C@@H]1CC(=O)NCc2nc(cs2)C2=N[C@@](C)(CS2)C(=O)N[C@@H](C(C)C)C(=O)N1`, the growth is -6.96% (active). Still for that read-out and setting: in the case of `Cc1ccc(NC(=O)CN2CCOCC2)cc1Cl` it was 96.8% (inactive).

Turning to `C=C1C(=O)O[C@H]2[C@H]1CC/C(COC(=O)c1ccc(C#N)cc1)=C\CC[C@@]1(C)O[C@@H]21`, the growth was 91.1% (inactive). Still for that read-out and setting: as for `CN[C@@H](CCCNC(N)=NC/C=C(/C)CCC=C(C)C)C(=O)N(C)[C@@H](CCCNC(N)=NCC=C(C)C)C(=O)N[C@H](C)[C@H](OS(=O)(=O)O)c1ccc(OS(=O)(=O)O)c(COS(=O)(=O)O)c1`, the figure is 105% (inactive); as for `C#CC(=O)/C=C/CCCCCCC#CC(=O)CCC(=O)C#CCCCCCC/C=C/C(=O)C#C`, 63.9% (inactive). For `C#C[C@@]1(O)[C@@H](CO)O[C@@H](n2cc(Br)c3c(Cl)ccnc32)[C@@H]1O`, the growth was 37% (inactive). As for `COc1cc(C(=O)N2CCN(C(=O)c3cc(OC)c(OCc4ccccc4)cc3N)CC2)c(N)cc1OCc1ccccc1`, the growth is 102% (inactive).

As to `c1ccc(CNCCN(CCNCc2ccccn2)Cc2ccc3ccccc3c2)nc1`, the growth was -18.3% (active). As to `O=C(O)c1ccc2nc(-c3ccc(OCCCCCOc4ccc(-c5nc6ccc(C(=O)O)cc6[nH]5)cc4)cc3)[nH]c2c1`, the growth is 16.4% (inactive). Regarding `COc1ccc(Cn2cc(COc3ccc4c5ccnc(C)c5n(CCCc5ccccc5)c4c3)nn2)cc1`, the growth was 83% (inactive). As to `COc1ccc(Cl)cc1NC(=O)c1cc2c([nH]1)-c1nc(N)sc1CCC2`, the growth was 109% (inactive). In the case of `COc1cc2c(cc1OCCCCC(=O)Nc1ccc(-c3nc4ccccc4s3)cc1)N=C[C@@H]1CCCN1C2=O`, the growth was -62% (active). For `CC(C)(CCN=C(N)Nc1ccccn1)c1ccc(C(F)(F)F)cc1`, the growth was -25.1% (active). Regarding `Cc1c(Cl)ccc2c(C(=O)Cl)cc(-c3ccccc3)nc12`, the growth was 109% (inactive). In the case of `Cn1c(I)c(C#C[Si](C)(C)C)c(=O)[nH]c1=O`, the growth is -67.1% (active). Consider `C#C[C@H](O)/C=C/CCCCCCC#C[C@H](O)CC[C@@H](O)C#CCCCCCC/C=C/[C@@H](O)C#C`, for which the growth is 95.2% (inactive). Turning to `COc1ccc(-c2nn(-c3ccc(NC(=O)c4cc(C(F)(F)F)cc(C(F)(F)F)c4)cc3)cc2-c2ccncc2)cc1Cl`, the growth was 77.5% (inactive).

Consider `COc1ccccc1C(OC(C)=O)OC(C)=O`, for which the growth was 105% (inactive).

For `CCc1c(C)c2cc3c(c(C)c2oc1=O)OCC(=O)N3`, the growth was 90% (inactive).

Consider `CC(=O)Cc1cccnc1`, for which the growth is 108% (inactive).

Regarding `OCc1cn(-c2ccc(Cl)cc2)nc1-c1ccc(O)cc1`, the growth was 103% (inactive). In the case of `CCCc1nn2c(CCC(=O)c3nc4ccc([N+](=O)[O-])cc4[nH]3)nnc2s1`, the growth was 100% (inactive). `O=C(CNc1cccnc1)Nc1ccc(C(=O)/C=C/c2ccc(Cl)cc2)cc1`: the growth was 86.2% (inactive). The same measure, in the same setting: in the case of `CC(C)CNCC(O)COc1ccc(C(C)(C)c2ccc(OCC(O)CNCC(C)C)cc2)cc1` (centres undefined) it was -24.5% (active); in that of `CCCCCCCCCCCCCCCCCCNCc1ccc(Cl)cc1`, -82.8% (active); in that of `Nc1nccc(=S)[nH]1`, 114% (inactive). Consider `O=C(Nc1ccc(-n2ccc3c(NC(=O)c4ccccc4)ncnc32)cc1)Nc1cccc(Cl)c1Cl`, for which the growth is 64.6% (inactive). Take `c1ccc2c(c1)Oc1cccnc1-n1nccc1-2`: the growth is 110% (inactive).

For `Nc1nc2ccc(CNc3ccc(C(=O)NC(CC(=O)O)C(=O)O)cc3)cc2c(=O)[nH]1` (centres undefined), the growth is 45.1% (inactive).

As for `COc1cc(-c2nc3ccccc3s2)ccc1OCc1nc2n(n1)S(=O)(=O)c1ccccc1N2C`, the growth is 109% (inactive). For the compound `C=CC(C)(O)CCC1C(=C)CCC2C(C)(C)CCCC12C` (centres undefined), the growth was 99.5% (inactive). On to `COc1ccc(-c2cc3ccc(N(C)C)cc3nc2N)c(F)c1`, for which the growth is 51.8% (inactive).

`O=C(Nc1ccc(-n2ccc3c(NC(=O)c4ccccc4)ncnc32)cc1)Nc1ccc(Cl)c(Cl)c1`: the growth was 32.7% (inactive). For `N#Cc1c(N)nc2c(c1N)C(c1ccc(Cl)cc1)C1=C(CCCC1=O)N2c1sc2c(c1C#N)CCCC2` (centres undefined), the growth is 90.3% (inactive). For `CCn1c(SC)nnc1-c1cc2c([nH]c3ccccc32)c(-c2cccc(O)c2)n1`, the growth is 41.5% (inactive).

A further experiment concerns KM12 colon. Described as above. As to conditions: 10 µM unless noted.
With `O=[N+]([O-])c1cccc(C2c3ccccc3Oc3ccccc32)c1`, the growth is 86.7% (inactive). As for `CCCCCCCC(=O)SCC/C=C/[C@@H]1CC(=O)NCc2nc(cs2)C2=N[C@@](C)(CS2)C(=O)N[C@@H](C(C)C)C(=O)N1`, the growth was 8.82% (active). On the same count and under the same terms, as for `Cc1ccc(NC(=O)CN2CCOCC2)cc1Cl`, the figure is 103% (inactive); as for `O=C(NOC1OC(CO)C(O)C(O)C1O)Nc1ccccc1` (centres undefined), 105% (inactive); as for `C=C1C(=O)O[C@H]2[C@H]1CC/C(COC(=O)c1ccc(C#N)cc1)=C\CC[C@@]1(C)O[C@@H]21`, 84.8% (inactive).

With `CN[C@@H](CCCNC(N)=NC/C=C(/C)CCC=C(C)C)C(=O)N(C)[C@@H](CCCNC(N)=NCC=C(C)C)C(=O)N[C@H](C)[C@H](OS(=O)(=O)O)c1ccc(OS(=O)(=O)O)c(COS(=O)(=O)O)c1`, the growth is 100% (inactive). Same read-out and setting: in the case of `C#CC(=O)/C=C/CCCCCCC#CC(=O)CCC(=O)C#CCCCCCC/C=C/C(=O)C#C` it was 49.2% (inactive). On to `C#C[C@@]1(O)[C@@H](CO)O[C@@H](n2cc(Br)c3c(Cl)ccnc32)[C@@H]1O`, for which the growth is 65% (inactive). The same measure, in the same setting: as for `COc1cc(C(=O)N2CCN(C(=O)c3cc(OC)c(OCc4ccccc4)cc3N)CC2)c(N)cc1OCc1ccccc1`, the figure is 109% (inactive). For the compound `c1ccc(CNCCN(CCNCc2ccccn2)Cc2ccc3ccccc3c2)nc1`, the growth was 12.5% (inactive).

`O=C(O)c1ccc2nc(-c3ccc(OCCCCCOc4ccc(-c5nc6ccc(C(=O)O)cc6[nH]5)cc4)cc3)[nH]c2c1`: the growth is 98.6% (inactive).

With `COc1ccc(Cn2cc(COc3ccc4c5ccnc(C)c5n(CCCc5ccccc5)c4c3)nn2)cc1`, the growth is 59.7% (inactive). On the same count and under the same terms, as for `COc1ccc(Cl)cc1NC(=O)c1cc2c([nH]1)-c1nc(N)sc1CCC2`, the figure is 97.3% (inactive); as for `COc1cc2c(cc1OCCCCC(=O)Nc1ccc(-c3nc4ccccc4s3)cc1)N=C[C@@H]1CCCN1C2=O`, -58.7% (active). In the case of `CC(C)(CCN=C(N)Nc1ccccn1)c1ccc(C(F)(F)F)cc1`, the growth was 13.5% (inactive).

Regarding `Cc1c(Cl)ccc2c(C(=O)Cl)cc(-c3ccccc3)nc12`, the growth is 102% (inactive). On the same count and under the same terms, as for `Cn1c(I)c(C#C[Si](C)(C)C)c(=O)[nH]c1=O`, the figure is 103% (inactive). As to `C#C[C@H](O)/C=C/CCCCCCC#C[C@H](O)CC[C@@H](O)C#CCCCCCC/C=C/[C@@H](O)C#C`, the growth was 93.2% (inactive). For `COc1ccc(-c2nn(-c3ccc(NC(=O)c4cc(C(F)(F)F)cc(C(F)(F)F)c4)cc3)cc2-c2ccncc2)cc1Cl`, the growth is 53.2% (inactive). With `COc1ccccc1C(OC(C)=O)OC(C)=O`, the growth was 105% (inactive). For the compound `CCc1c(C)c2cc3c(c(C)c2oc1=O)OCC(=O)N3`, the growth is 84.3% (inactive).

Consider `CC(=O)Cc1cccnc1`, for which the growth is 105% (inactive). `OCc1cn(-c2ccc(Cl)cc2)nc1-c1ccc(O)cc1`: the growth was 90.9% (inactive). As to `CCCc1nn2c(CCC(=O)c3nc4ccc([N+](=O)[O-])cc4[nH]3)nnc2s1`, the growth is 104% (inactive). On to `O=C(CNc1cccnc1)Nc1ccc(C(=O)/C=C/c2ccc(Cl)cc2)cc1`, for which the growth is 69.3% (inactive). The same measure, in the same setting: as for `CC(=O)Nc1ccc(OC(=O)c2ccccc2O)cc1`, the figure is 99.1% (inactive).

As for `CC(C)CNCC(O)COc1ccc(C(C)(C)c2ccc(OCC(O)CNCC(C)C)cc2)cc1` (centres undefined), the growth was 37.1% (inactive). In the case of `CCCCCCCCCCCCCCCCCCNCc1ccc(Cl)cc1`, the growth is -77.2% (active). On the same count and under the same terms, as for `Nc1nccc(=S)[nH]1`, the figure is 106% (inactive); as for `O=C(Nc1ccc(-n2ccc3c(NC(=O)c4ccccc4)ncnc32)cc1)Nc1cccc(Cl)c1Cl`, 20.7% (inactive). In the case of `c1ccc2c(c1)Oc1cccnc1-n1nccc1-2`, the growth is 100% (inactive).

With `Nc1nc2ccc(CNc3ccc(C(=O)NC(CC(=O)O)C(=O)O)cc3)cc2c(=O)[nH]1` (centres undefined), the growth was 29.8% (inactive). As to `COc1cc(-c2nc3ccccc3s2)ccc1OCc1nc2n(n1)S(=O)(=O)c1ccccc1N2C`, the growth was 84.2% (inactive). Still for that read-out and setting: as for `C=CC(C)(O)CCC1C(=C)CCC2C(C)(C)CCCC12C` (centres undefined), the figure is 99.8% (inactive). With `COc1ccc(-c2cc3ccc(N(C)C)cc3nc2N)c(F)c1`, the growth was 35% (inactive). For `O=C(Nc1ccc(-n2ccc3c(NC(=O)c4ccccc4)ncnc32)cc1)Nc1ccc(Cl)c(Cl)c1`, the growth is -8.64% (active). Consider `N#Cc1c(N)nc2c(c1N)C(c1ccc(Cl)cc1)C1=C(CCCC1=O)N2c1sc2c(c1C#N)CCCC2` (centres undefined), for which the growth is 89.7% (inactive). In the case of `CCn1c(SC)nnc1-c1cc2c([nH]c3ccccc32)c(-c2cccc(O)c2)n1`, the growth was 11.5% (inactive).
